# aSyn UTR inh: 5' untranslated region of α-synuclein, MLPCN primary screen; 0.82% of 300,000 active; alpha-synuclein 5'UTR reporter, inhibitor activity; AID 1813; inhibition, % (tested at 7.5 µM); in the data active = inhibition above about 60%; inconclusive = no clear call, values can overlap the other calls;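 also: H4 neuroglioblastoma cells stably carrying SNCA 5'UTR luciferase fusion; 0% = DMSO wells and 100% = positive control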
# Mdm2 MdmX PPI: inhibitors of human Mdm2/MdmX interaction | inhibition, % at 8 µM | 3% of 330,000 active | AID 485346 | SaOS-2 split-luciferase Mdm2/MdmX complementation, luminescence;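 active = inhibition of at least 50% at 8 µM in the primary screen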
# CSC inhib: cancer stem cell inhibition; AID 2717; cancer stem cell-like cells viability, luminescence; inhibition, % at 7.5 µM; 1.1% of 300,000 active; in the data active = inhibition above about 75%; inconclusive = no clear call, values can overlap the other calls; tested in HMLE shEcad cells
# Beta apoptosis: beta cell apoptosis inhibition; 0.8% of 300,000 active; AID 435005; INS-1E cytokine-induced death, ATP luminescence, 48 h; percent of positive-control rescue, neutral wells zero; protection from apoptosis, % (concentration not given with the values);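 active = Every replicate reaches about 75%, or at least half do and their mean reaches it too, limit read from the data; inconclusive = At least half of replicates reach the limit but their mean does not; inactive = Under half of replicates reach the limit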;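 also: 0% = cytokine-treated negative control wells and 100% = positive control rescue; higher means more ATP so stronger rescue from cytokine killing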
# A1 inh: inhibitors of the anti-apoptotic protein A1, read as caspase activation; 0.066% of 330,000 active; MEF A1-2A-BIM cells, Caspase-Glo 3/7 luminescence, 3 h; percent of clofoctol response, vehicle zero; caspase activation, % (concentration not given with the values);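 active = over half of replicate activation scores above 10%, or exactly half above 10 with the replicate mean above 10; inconclusive = replicate mean below 10 yet half the replicates above 10; inactive = over half of replicates below 10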
# Mdm2 MdmX conf: confirmation of human Mdm2/MdmX interaction inhibitors; AID 489028; 55% of 10,000 active; Mdm2-MdmX binding, luminescent assay; shares compounds with Mdm2 MdmX PPI; inhibition, % at 8 µM; in the data active = inhibition above about 40%
# Full FLuc ctr: full-length luciferase inhibition in Mdm2/MdmX counter-screen | shares compounds with Mdm2 MdmX PPI | SaOS-2 full-length luciferase counterscreen, luminescence | inhibition, % at 8 µM | 77% of 6,200 active;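 active = mean inhibition at 8 µM reaching about 37%, which flags the compound as non-specific, limit read from the data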;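 also: p53-null SaOS-2 cells with luciferase driven by a doxycycline-inducible promoter; compound on cells about two nights before reading with doxycycline added after day one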
# The depositor's hits bear a star; ? = inconclusive; . = not tested or not shown. The list is not random: actives were taken first. Their share in the collection is about 4.1%.
SMILES,aSyn UTR inh,Mdm2 MdmX PPI,CSC inhib,Beta apoptosis,A1 inh,Mdm2 MdmX conf,Full FLuc ctr
CNC(=O)COc1ccc(-c2nn(C)c(=O)c3ccccc23)cc1,-7,28,-8,-4,2,.,.
CC(=O)Oc1c(I)cc(I)cc1C(=O)Nc1ccc(Cl)cc1,19,90*,108*,106*,-3,53*,19
CC(=O)N(CCCNC(=O)c1ccccc1)C(=O)c1ccccc1,11,-13,0,-2,0,.,.
CCOC(=O)C1=C(c2ccccc2)Nc2ncnn2C1c1ccc(C(=O)O)cc1 (centres undefined),-4,-49,-17,-10,1,.,.
CC(=O)Nc1nonc1-c1nc2ccccc2n1Cc1ccccc1,45,70*,45,2,-2,66*,118*
COc1ccc(CN2CCN(C(=O)c3cc(-c4cccnc4)nc4ccc(Cl)cc34)CC2)c(OC)c1OC,-18,51*,13,7,0,49*,73*
CC(C)CCNC(=O)C(=O)Nc1ccc2c(c1)N(S(=O)(=O)c1cccs1)CCC2,-73,48,28,29,0,.,.
COc1ccc(C(=O)Nc2ccc3[nH]ccc3c2)cc1OC,-134,17,0,0,-6,.,.
O=C(C[C@H]1C[C@H](C(=O)N2CCCCC2)[C@@]2(CCc3ccccc3)c3[nH]c4ccc(Cl)cc4c3CCN2C1=O)NCCN1CCOCC1,.,83*,.,.,.,42*,42*
CC(C)n1cnnc1SCC(=O)NC(=O)c1ccccc1,0,7,4,-4,1,.,.
COc1ccc(-c2noc(CCC(=O)N3CCN(c4ccccc4Br)CC3)n2)cc1,.,3,.,.,.,.,.
Cc1cc(-n2c(C)cc(C(=O)CCl)c2C)no1,119*,79*,-6,9,0,67*,87*
Nc1ccc(NC(=O)c2ccccc2)c2c1C(=O)c1ccccc1C2=O,-36,52*,11,9,0,53*,72*
CCn1c(O)c(N=Nc2ccc3ccccc3n2)c2ccccc21,-143,-125,26,6,-7,.,.
OCCN1CCN(c2nc(NCc3ccco3)c3ccccc3n2)CC1,-15,19,-11,-1,0,.,.
CCN1CCN(c2ccc(S(=O)(=O)N3CCCCC3)cc2NC(=O)/C=C/c2cccc(OC)c2OC)CC1,-16,75*,3,-2,0,50*,77*
CC(=O)NC(CC(=O)NC1CCCc2ccccc21)c1ccccc1 (centres undefined),22,-4,-6,3,-1,.,.
COC(=O)Cc1[nH]n(-c2nc3ccccc3s2)c(=O)c1C(C)=Nc1ccc(C)cc1,98*,56*,-5,5,?,56*,32
CSc1ccc(S(=O)(=O)Nc2ccc3c(c2)OCCO3)cc1,6,17,5,13,0,.,.
O=C(CN1C(=O)/C(=C\c2ccccc2Cl)Oc2ccccc21)NCc1cccnc1,-13,76*,20,11,0,1,.
Cc1cccc(NC(=O)c2ccccc2NC(=O)c2ccccc2)n1,-8,1,8,7,0,.,.
O=C(Cc1n[nH]c(=O)c2ccccc12)OCc1c(Cl)cccc1Cl,-44,57*,32,7,1,55*,62*
NC(=O)[C@@H]1CC2(CC(c3cccc(NC(=O)CC(c4ccccc4)c4ccccc4)c3)=NO2)CN1C(=O)COc1ccc(Cl)cc1 (some centres undefined),27,73*,12,0,0,42*,80*
COc1ccc(OC)c(CCNC(=O)c2ccc(NC3=NC4CS(=O)(=O)CC4S3)cc2)c1 (centres undefined),-3,22,-15,-3,0,.,.
c1ccc(CCNc2ncnc3sccc23)nc1,-86,7,-1,50,0,.,.
Cc1cc(C)c2nc(Nc3nc(-c4ccccc4)cc(=O)[nH]3)nc(C)c2c1,-5,71*,6,8,0,23,.
COc1ccc(C2=Nn3c(nnc3-c3ccccc3F)SC2)cc1OC1CCCC1,.,100*,82*,9,-2,86*,29
CN(C)N1C(N)=C(C#N)C(c2cccc3ccccc23)C2=C1CC(c1ccccc1)CC2=O (centres undefined),42,64*,80*,-1,1,63*,42*
